From PubChem
Most compounds without a hit are left out; they make up all but 3.8% or so of the library.
FBA Mtb inh – inhibitors of M. tuberculosis fructose-bisphosphate aldolase; P9WQA3; purified M. tuberculosis FBA, fluorescence read-out; inhibition, % at 1 µM; 360,000 compounds, 2.3% hits; AID 588726; in the data active = inhibition above about 27%;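 note: 0% = vehicle and 100% = reference inhibitor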
Target sequence (P9WQA3 whole entry, looked up): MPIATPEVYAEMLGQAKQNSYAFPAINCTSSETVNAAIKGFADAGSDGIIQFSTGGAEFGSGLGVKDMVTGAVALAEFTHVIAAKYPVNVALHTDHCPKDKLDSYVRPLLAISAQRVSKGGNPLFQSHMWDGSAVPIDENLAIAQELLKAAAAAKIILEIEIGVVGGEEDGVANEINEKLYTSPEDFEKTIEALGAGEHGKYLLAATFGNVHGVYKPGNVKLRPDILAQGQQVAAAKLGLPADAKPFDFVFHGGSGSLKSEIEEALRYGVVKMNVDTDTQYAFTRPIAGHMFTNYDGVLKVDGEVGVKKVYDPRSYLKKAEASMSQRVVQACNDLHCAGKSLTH
PrP UTR inh – suppresses PrP 5' UTR mRNA reporter expression; cell-based PrP 5' UTR mRNA reporter, plate reader; inhibition, % (concentration not given with the values); 340,000 compounds, 0.35% hits; in the data active = inhibition above about 52%; note: 0 = median of the neutral control wells
GDH-TPI counter – GDH-TPI coupled enzyme inhibition counter-screen; GDH-TPI coupled enzyme counterscreen, NADH absorbance; inhibition, % at 4.8 µM; 360,000 compounds, 1.2% hits; AID 588335; in the data active = inhibition above about 30%;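 note: 0% = DMSO wells and 100% = wells lacking the enzyme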
Mtb hypoxia rep – reduces hypoxia-regulated biosensor signal in M. tuberculosis; M. tuberculosis hypoxia-regulated fluorescent reporter, fluorescence; fluorescence inhibition, % (concentration not given with the values); 300,000 compounds, 0.1% hits; in the data active = fluorescence inhibition mostly above about 23%, no sharp cut-off; inactive = mostly below about 17%
PrPC TRFRET – reduces human prion protein on the cell surface | 370,000 compounds, 0.43% hits | AID 720596 | P04156 | inhibition, % at 13.8 µM | cell surface PrPC, TR-FRET read-out; in the data active = inhibition above about 24%; note: 0% = median of the test wells and 100% = reference compound wells
Y pestis TopoI – inhibitors of Yersinia pestis topoisomerase I. Y. pestis Topo-I cleavage product accumulation, plate reader. activity, % at 10 µM. 360,000 compounds, 0.064% hits; in the data active = activity above about 50%, passing the limit was not always enough
Active calls of the source: *; . = not tested or not shown; + = active, no number.

SMILES	FBA Mtb inh	PrP UTR inh	GDH-TPI counter	Mtb hypoxia rep	PrPC TRFRET	Y pestis TopoI
CCC1=C(OC(=O)N(CC)CC)N2C(=O)OC(=NCC(=O)OC)[C@]2(Cc2ccccc2)C2C1=CCC1C(=O)N(c3ccccc3)C(=O)C12 (stereo partly drawn)	.	.	.	10.2	.	.
CCCCC(=O)Nc1nc(-c2ccc(S(=O)(=O)N3CCOCC3)cc2)cs1	36.1*	-13.6	-1.0	8.5	0.5	17.1
CCC(C)C(N)c1cn(C(CC(N)=O)C(=O)N2CCNCC2)nn1 (stereo not drawn)	.	.	.	14.8	.	.
Cc1ccc(/C=N/NC(=O)c2nnn(-c3nonc3N)c2-c2ccccc2)o1	-3.9	-28.6	44.0*	.	-0.7	-2.4
COc1cccc2c(=O)c3c(cnn3C)n(C)c12	+	-28.3	1.1	.	-6.3	1.5
CCOC(=O)c1cc2c(=O)n3ccccc3nc2n(Cc2ccco2)c1=NC(=O)c1cccc(OC)c1	139.3*	-8.6	39.0*	5.7	-31.3	-4.5
O=C1N=C(N2CCOCC2)S/C1=C/c1cccs1	-2.0	-12.4	33.8*	-1.0	-11.0	6.7
Cc1ccc(-n2c(C)cc(C=C3C(=O)N(C)C(=O)N(C)C3=O)c2C)cc1	112.3*	-12.9	12.3	18.1	1.2	-0.2
COc1ccc2sc(-c3ccc(N(C)C)cc3)c(C#CCCO)c2c1	+	-25.3	18.8	9.9	2.5	7.0
Cc1ccc(NC(=O)CC2=NC(=O)C(CC(=O)Nc3ccccc3F)S2)cc1 (stereo not drawn)	-3.2	-16.3	32.5*	3.1	-3.9	-5.2
Oc1ccc(C=Nn2c(COc3ccccc3)n[nH]c2=S)c(O)c1	.	.	.	2.5	.	.
Fc1ccc2cnc(CCOC3CCCCO3)cc2c1 (stereo not drawn)	.	.	.	8.9	.	.
c1coc(-c2nc3nc4ccccc4nc3n2CC2CCCO2)c1 (stereo not drawn)	+	-8.4	22.5	-5.0	-18.0	-3.6
Cc1c(OCC(=O)N2CCN(c3ccccc3)CC2)ccc2c3c(c(=O)oc12)CCCC3	-6.8	-7.4	-8.2	2.8	2.1	1.8
COc1ccc(C=NNC(=O)c2ccc(N(C)S(=O)(=O)c3ccccc3)cc2)c(OC)c1	.	.	.	-16.7	.	.
CCN(CC)CCCNc1oc(-c2cccc(Cl)c2)nc1C#N	134.1*	-25.2	0.3	4.7	-0.5	-8.9
Cn1cccc1/C=N/n1c(-c2ccccc2)n[nH]c1=S	-3.8	-14.3	33.3*	.	-4.2	-6.5
CCC(C)Sc1ccc(C2C3C(=O)N(C)C(=O)C3[C@]3(C(=O)OC)CCCN23)cc1 (stereo partly drawn)	.	.	.	16.4	.	.
CCn1nc(C(=O)Nc2cccc(S(=O)(=O)N3CCCC3)c2)c2ccccc2c1=O	-2.5	-15.7	8.2	23.2*	-7.8	22.3
Cc1ccc(-c2ccc(C=NN3C(=O)C4C5C=CC(CC5)C4C3=O)o2)c([N+](=O)[O-])c1 (stereo not drawn)	.	.	.	-3.2	.	.
O=C(c1ccoc1)N1CCN(c2cc(-c3ccco3)nc3cc(-c4ccccc4)nn23)CC1	112.8*	.	27.8	.	-9.1	20.8
Cc1ccc(S(=O)(=O)NCCNS(=O)(=O)c2ccc(C)cc2)cc1	6.0	.	2.6	12.9	3.0	2.1
c1c(CC2CCCC2)nnn1CC1CCC(C2CCC(Cn3cc(CC4CCCC4)nn3)O2)O1 (stereo not drawn)	.	.	.	9.2	.	.
Cc1ccc(S(=O)(=O)c2cc3c(=O)n4ccccc4nc3n(Cc3ccco3)c2=N)cc1C	.	.	.	.	-12.1	.
COC(=O)C1=CNC=C(C(=O)OC)C1c1cccc(OC)c1	195.4*	-5.8	4.3	.	-1.5	0.1
SMILES	FBA Mtb inh	PrP UTR inh	GDH-TPI counter	Mtb hypoxia rep	PrPC TRFRET	Y pestis TopoI
O=C1N=C(N2CCN(c3ccccc3)CC2)S/C1=C\c1ccco1	-2.9	0.6	29.6	.	-6.7	18.8
Cc1c(C)c2cc(Cl)c(O)c(CN3CCN(C)CC3)c2oc1=O	+	-1.7	27.7	-6.2	-1.1	-2.8
CN(C)c1ccc(/C=N\NC(=O)c2csnn2)cc1	-3.6	-96.0	41.9*	.	-3.5	-4.3
Cc1cc(=O)oc2cc(OCC(=O)N3CCN(C(C)c4ccccc4)CC3)c(Cl)cc12 (stereo not drawn)	+	-20.3	3.2	6.8	10.0	-3.1
CC(CC(=O)NCCCN1CCOCC1)=NNC(=O)COc1ccc(C)cc1	.	.	.	16.9	.	.
COc1ccccc1NS(=O)(=O)c1cccc(C(=O)NN=Cc2ccc(C)o2)c1	.	.	.	3.8	.	.
O=c1[nH]cnc2sc3c(c12)CN(Cc1ccccc1)CC3	52.2*	-11.6	23.0	13.2	.	3.5
O=C1C=CC2(C=C1)O[C@H](Cc1ccccc1)[C@@H](Cc1ccccc1)O2	-0.6	-8.1	-2.3	.	88.9*	39.6
CCOC(=O)C(=NNc1ccc(OC)cc1)N1CCCc2ccccc21	.	.	.	0.4	.	.
CCN1C(=O)[C@H]2[C@H]3CN=C(SCc4ccccc4)N3[C@@](Cc3ccccc3)(C(=O)OC)[C@H]2C1=O	5.2	-17.0	14.6	-1.0	0.9	-1.0
CCOC1OC(C(=O)NCc2ccccc2)=CC(C2CCCCC2)C1CCCO (stereo not drawn)	.	.	.	10.7	.	.
COc1ccc(-c2nc(-c3ccccc3)c(-c3cc([N+](=O)[O-])ccc3C)[nH]2)cc1O	1.0	3.8	11.4	23.8	-11.8	-13.7
O=C1c2c(O)cc(O)cc2O[C@@]12c1c(cc(O)c3c1OC(c1ccc(O)cc1)C(O)C3)OC2c1ccc(O)cc1 (stereo partly drawn)	.	.	.	8.3	.	.
CNc1cnc(-c2ccccc2OC)cn1	124.9*	.	18.6	.	-6.5	-4.6
C=CCNC(=S)NN=Cc1ccc(-c2ccc(Br)cc2)o1	.	.	.	12.5	.	.
O=C(N/N=C/C=C\c1ccco1)c1cccnc1	-2.8	-12.7	32.7*	.	-2.7	3.4
O=C1/C(=C\c2ccc(O)cc2)SC(=S)N1/N=C/c1ccc(O)cc1	-27.0	-27.7	38.3*	.	7.5	-10.0
COc1ccccc1C1C(C(=O)c2cc3ccccc3o2)=C(O)C(=O)N1c1cc(C)on1 (stereo not drawn)	7.1	0.3	31.3*	-5.2	5.2	1.1
CCOC(=O)c1cc2c(=O)n3cccc(C)c3nc2n(Cc2ccco2)c1=NC(=O)c1ccc(C)cc1	1.1	-21.8	2.6	5.1	.	-0.3
O=C(N/N=C/C=C\c1cccc([N+](=O)[O-])c1)c1ccccn1	-6.0	-12.8	34.3*	.	-7.5	0.5
COc1ccc(-c2cc(C(=O)N3CCCCCC3)c3cc(C)ccc3n2)cc1	152.9*	-11.2	10.9	9.9	-1.9	36.7
Cc1csc(NN=Cc2ccccn2)n1	.	.	.	4.0	.	.
CC(=NOCC(=O)Nn1c(=O)[nH]c2ccccc2c1=O)c1ccccc1	.	.	.	-0.1	.	.
O=C(NN=Cc1cccc(OC(=O)c2ccco2)c1)c1ccc2c(c1)OCO2	.	.	.	1.1	.	.
Cc1sc(=NC(=O)c2ccco2)n(C)c1-c1ccc(Cl)cc1	4.9	-51.4	51.7*	21.8	2.3	1.8
CCC(C)C(C(=O)N1CCNCC1)n1cc(C(N)CO)nn1 (stereo not drawn)	.	.	.	3.5	.	.
COc1ccc(-c2cc(C(=O)N3CCOCC3)c3cc(C)ccc3n2)cc1	157.3*	-2.8	14.5	7.5	-7.4	12.8
c1ccc(C2Nc3ccccc3-c3nc4ccccc4n32)cc1 (stereo not drawn)	139.2*	-4.0	18.4	7.4	0.2	0.6
Cc1cccc(Nc2nc(N)nc(N)c2N=O)c1	-1.2	-8.4	30.7*	6.9	-46.1	-3.5
